Data as given in PubChem BioAssay AID504766 (The Scripps Research Institute Molecular Screening Center, 2011).
About 3,400 (1%) of roughly 340,000 compounds were called active.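 The calls were made as follows: active = inhibition above the mean over all tested compounds plus 3 SD (cut at about 4.2% in these data); inactive = the rest.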 This excerpt belongs to a sample that is enriched for actives.

biological target: Nuclear receptor subfamily 0 group B member 1 (Homo sapiens) (UniProt P51843); experiment: DAX1 (NR0B1) inhibitors, primary screen, cell-based, HEK293, Gal4-DAX1, luciferase luminescence (AID 504766); settings: HEK293 Gal4-DAX1 luciferase reporter, at 6.75 µM, active compounds read high;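 also: 0% = DAX1-transfected cells with DMSO and 100% = empty-vector control cells with DMSO; inhibition shows as a rise in luminescence from relieved DAX1 repression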
Sequence (P51843 207-470 limits assumed): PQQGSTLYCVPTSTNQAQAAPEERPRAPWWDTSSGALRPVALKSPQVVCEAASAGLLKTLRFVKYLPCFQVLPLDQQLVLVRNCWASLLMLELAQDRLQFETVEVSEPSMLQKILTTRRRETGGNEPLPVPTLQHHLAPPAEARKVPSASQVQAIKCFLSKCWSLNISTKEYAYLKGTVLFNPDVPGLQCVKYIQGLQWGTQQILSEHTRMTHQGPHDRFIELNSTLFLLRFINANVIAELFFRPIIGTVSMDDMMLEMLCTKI

Compound	inhibition
CNS(=O)(=O)c1ccc2c(c1)[nH]c(=S)n2C	0.47% (inactive)
CC1=C(C(=O)N2CCOCC2)CC(CC(=O)NCC2CCCCC2)C(=O)N1Cc1ccc(F)cc1 (stereo unspecified)	0.65% (inactive)
CN1CCN(c2nc(Nc3ccc(O)cc3)nc3ccccc23)CC1	0.71% (inactive)
NC(=O)CSc1nnc(-c2cccc(S(=O)(=O)N3CCOCC3)c2)o1	0.86% (inactive)
CCOC(=O)/C(C#N)=C/c1ccc(N2CCN(Cc3ccccc3)CC2)cc1	-0.11% (inactive)
CC1CCN(c2ccc3c(c2)S(=O)(=O)c2cc(C(=O)O)ccc2C3=O)CC1	-0.21% (inactive)
COc1cc(/C=N/N2CCN(c3ccccc3)CC2)ccc1OC(C)=O	-0.26% (inactive)
Brc1ccc(C2CC(c3ccccc3)=Nc3ccccc3N2)cc1 (stereo unspecified)	4.28% (active)
CSc1ncccc1C(=O)N1CCCC(Nc2ccc(F)c(F)c2)C1 (stereo unspecified)	-0.54% (inactive)
CN(C)/C=C(/C(=O)c1ccc(Cl)c(Cl)c1)c1nnnn1-c1ccccc1	8.45% (active)
COc1ccc(N2CCN(C(=O)CCc3nc(-c4ccc(C)cc4)no3)CC2)cc1	-0.22% (inactive)
O=C(N=C1SC2CS(=O)(=O)CC2N1Cc1ccccc1)c1ccccc1 (stereo unspecified)	4.11% (inactive)
N#Cc1c(NC(=O)C2CCCO2)sc2c1CCCCC2 (stereo unspecified)	4.7% (active)
COc1ccc(-c2csc(Nc3cccc(C)n3)n2)cc1OC	3.01% (inactive)
CCCCN1C(=O)C(CC(=O)NC(c2ccccc2)c2ccccc2)CC(C(=O)N2CCOCC2)=C1C (stereo unspecified)	0.88% (inactive)
CN1OC[C@@H]2CN(C(=O)c3ccc(-c4ccccc4)cc3)[C@H](c3ccc(-c4cccc(F)c4)cc3)C[C@@H]21	-0.68% (inactive)
O=C(CSc1ccc(Cl)cc1)NC1CC1	0.27% (inactive)
COc1ccc(C(C)(C)C)cc1NC(=O)CN(C)C1=NS(=O)(=O)c2ccccc21	0.35% (inactive)
CC(C)c1cc(C(=O)NC2CCCCCC2)c2ccccc2n1	-1.68% (inactive)
CC(C)NC(=S)NN=C1CCCCCCCCCCC1	-0.27% (inactive)
CN1CCN(/N=C/c2ccc(C#N)cc2)CC1	2.94% (inactive)

Compound	inhibition
NC(=O)C1(Nc2ccc([N+](=O)[O-])cc2)CCCC1	-1.28% (inactive)
Cc1cc2cc3n(c2nn1)N=C(Cl)CC3	1.28% (inactive)
Cc1ccc(Cc2c(-c3ccccc3)nc3ccc(Cl)cn23)cc1	-0.15% (inactive)
COc1ccc(N)cc1NC(=O)CN1CCOCC1	1.8% (inactive)
COC(=O)/C(C#N)=C/c1occc1C	-0.79% (inactive)
CCN(CC)C(=O)Oc1ccc(Br)cc1C(=O)Nc1ccc(F)c(Cl)c1	4.68% (active)
Cc1c(NC(=O)COC(=O)/C=C/c2cccc(F)c2)c(=O)n(-c2ccccc2)n1C	-0.66% (inactive)
Cc1cc(OCC(=O)Nc2nccs2)c2c(C)c(C)c(=O)oc2c1	0.98% (inactive)
Cc1ccc(S(=O)(=O)N2CCC(C(=O)N3CCCCCCC3)CC2)cc1	-0.36% (inactive)
CCOc1ccc2cc(C#N)c(SCC(=O)OC)nc2c1	4.25% (active)
N#C/C=C1\Sc2ccccc2C(=O)N1CC(=O)N1CCN(S(=O)(=O)c2ccccc2)CC1	4.84% (active)
O[C@H]1CN(Cc2cccs2)[C@@H](c2ccc(Cl)cc2)C[C@@H]1n1cc(C2CC2)nn1	0.8% (inactive)
COc1ccc(C(=O)OCC(=O)NCC2CCCO2)cc1[N+](=O)[O-] (stereo unspecified)	4.91% (active)
CCN(CC)C(=O)C1=C(C)N(Cc2ccc(C(C)(C)C)cc2)C(=O)C(CC(=O)NCc2cccc3ccccc23)C1 (stereo unspecified)	-0.14% (inactive)
COc1ccc(OCc2cc(C(=O)NCC3(C)COC3)no2)c(Cl)c1	0.65% (inactive)
C/C(COc1ccccc1)=N\NC(=O)c1nnn(-c2nonc2N)c1-c1ccc(C)cc1	1.15% (inactive)
CCOC(=O)c1cn[nH]c1NC(=S)Nc1ccccc1	6.19% (active)
CCCOC(=O)c1ccc(N2C(=O)c3ccccc3C2=O)cc1	-0.27% (inactive)
CCOC(=O)N1CCN(Cc2nc(Cc3cccc(C(F)(F)F)c3)no2)CC1	4.88% (active)
COc1ccc([C@H]2N[C@]3(CCCN(Cc4ccco4)C3=O)[C@H]3C(=O)N(C)C(=O)[C@@H]23)cc1	0.93% (inactive)
O=C(CN1C(=O)NC2(CCc3ccccc32)C1=O)NC1CCCCC1 (stereo unspecified)	-0.26% (inactive)

Compound	inhibition
Cc1ccccc1NC(=O)Cc1nc(COC(=O)C(C)(C)Oc2ccc(Cl)cc2)cs1	-0.05% (inactive)
COc1cc(SC)ccc1C(=O)N(Cc1ccccc1)c1ccccc1	-0.88% (inactive)
CCn1c(=O)c(=O)n(CC)c2cc(S(=O)(=O)N3CCc4ccccc43)ccc21	-1.26% (inactive)
CCn1c(CNS(=O)(=O)c2ccc(Cl)cc2)n[nH]c1=S	0.01% (inactive)
CC1(C)NC(=O)N(CC(=O)Nc2ccc(-c3ccccc3)cc2)C1=O	1.36% (inactive)
NS(=O)(=O)c1ccccc1NC(=O)c1c(O)c2ccccc2[nH]c1=O	4.59% (active)
Cc1ccc(C(=O)OCC(=O)NC2CCCCCCC2)cc1C	1.83% (inactive)
COc1cccc(CSc2nc3nc(C)cc(C)n3n2)c1	1.86% (inactive)
CCN(CC)C(=O)C1=C(C)N(Cc2ccccc2)C(=O)C(CC(=O)NC(c2ccccc2)c2ccccc2)C1 (stereo unspecified)	-0.09% (inactive)
COc1ccccc1OCC(=O)O/N=C(\N)c1ccccn1	2.91% (inactive)
CCOC(=O)C(NC(C)=O)C(=O)Nc1ccc(OC)cc1 (stereo unspecified)	1.97% (inactive)
c1ccc(-c2c[nH]c(-c3ccccc3)c2)cc1	4.28% (active)
COC(=O)N(C)C[C@@H]1OCc2cnnn2CCCC(=O)N([C@@H](C)CO)C[C@@H]1C	1.06% (inactive)
CC1(C)COC(c2cccn2Cc2ccccc2Cl)=N1	5.28% (active)
CC1(c2cccc(N)c2)OCCO1	0.74% (inactive)
O=C(Cc1ccc([N+](=O)[O-])cc1)NCCS(=O)(=O)N1CCN(c2ccccc2)CC1	-0.22% (inactive)
CN(C)c1ccc(-c2nnc(-c3cccnc3)o2)cc1	2.53% (inactive)
Cc1nc2cc3c(cc2s1)OCO3	5.8% (active)
COc1cccc(OCC(=O)NCCS(=O)(=O)N2CCN(c3ccccc3)CC2)c1	0.69% (inactive)
